These results are taken from PubChem BioAssay (NCATS).

Assay [1] addresses Voltage-gated inwardly rectifying potassium channel KCNH2 (Homo sapiens) (UniProt Q12809). Kind of assay: qHTS Assay for Small Molecule Inhibitors of the Human hERG Channel Activity (AID 588834).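 Also: U2OS cells transduced with hERG by BacMam; top concentration of the series differs between compounds; lower thallium flux fluorescence means stronger hERG block; nearly all actives have a fitted effect of over 50% in size.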 The method, boiled down: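 Cells were infected with hERG-BacMam virus for 4 hrs at room temperature, grown overnight, then seeded at 2000/well. After dye loading and roughly 10 min compound treatment, thallium influx was triggered and fluorescence recorded.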
Background: qHTS replaces the single test concentration by a dilution series.

Assay [2] addresses Luciferin 4-monooxygenase (Photinus pyralis) (UniProt P08659). Kind of assay: Biochemical firefly luciferase enzyme assay for NPC (AID 624030). Also: nearly all actives have a fitted effect of over 70% in size. Also: potency is read from the fitted curve at half-maximal effect. The method, boiled down:
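Purified P. pyralis luciferase at 10 nM in 50 mM Tris Acetate (final), luminescence read within 5 minutes of enzyme addition to compounds. Activity normalised to PTC124 versus DMSO; concentration-response curves classed by r2, magnitude and activity.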

Assay [3] can be described thus: qHTS assay for small molecule activators of the p53 signaling pathway (AID 651743; active = well fitted activation curve with a large enough effect in the signal ratio, not every such curve was filed as active; the % refers to the signal ratio; also: series mostly up to about 92 µM). To be noted: HCT-116 p53RE-bla, beta-lactamase FRET ratio, 16 h; active compounds read high. The method, boiled down:
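Reporter: beta-lactamase driven by p53 response elements, stably integrated in HCT-116 cells. Cells seeded at 4,000/well, 5 h preincubation, compound (DMSO) 16 h at 37 C; B/G FRET substrate 2 h RT; fluorescence intensity read.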

Assay [4] is described as follows: qHTS assay for small molecule activators of the nuclear factor-kappa B (NF-kB) signaling pathway (AID 651749; active = well fitted activation curve with a large enough effect in the signal ratio; the % refers to the signal ratio; also: series mostly up to about 77 µM). As to conditions: NF-kB-bla ME-180 cells, beta-lactamase FRET ratio, 16 h; active compounds read high. The method, boiled down: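 NF-kB-bla ME-180 cells, 2,000/well; 23 nL compound or DMSO pinned; 16 hr, 37C/5% CO2; beta-lactamase FRET read-out.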
Assay [5] has as its target Tumor necrosis factor (Homo sapiens) (UniProt P01375). Description: qHTS assay to identify small molecules that stimulate Tumor Necrosis Factor-alpha (TNF-alpha) secretion (AID 651757; active = well fitted curve in the direction sought with a large enough effect in the signal ratio; the % refers to the signal ratio). A digest of the protocol:
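Using 3000 THP-1 cells per well, compounds and controls were applied for 17 hrs at 37 C. Detection followed with two labeled anti-TNF-alpha antibodies (cryptate donor, XL665 acceptor) for 3 hr at room temperature, measured by TR-FRET.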

Assay [6] in a line: qHTS assay to identify small molecules that stimulate interleukin-8 (IL-8) secretion (AID 651758; active = well fitted activation curve with a large enough effect in the signal ratio; the % refers to the signal ratio). A digest of the protocol:
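Compounds are added to THP-1 cells (2000 per well) and left 16 hrs at 37 C. A labeled anti-IL-8 antibody pair is then added, and IL-8 secretion is measured by time-resolved FRET after 1-3 hrs at room temperature.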

Assay [7] in a line: qHTS assay for environmental chemicals that activate the Aryl hydrocarbon Receptor (AhR) signaling pathway (AID 651777). Also: nearly all actives have a fitted effect of over 15% in size. To be noted: 1A2-DRE human hepatoma cells, luciferase, 24 h; active compounds read high. The method, boiled down: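 1A2-DRE human hepatoma reporter line; 1,200 cells/well; cmpd or DMSO 24 h, 37 C/5% CO2; One-Glo 30 min RT; luciferase lum.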
For assay [8], the target named is Peroxisome proliferator-activated receptor alpha (Homo sapiens) (UniProt Q07869). Kind of assay: qHTS assay for small molecule agonists of the peroxisome proliferator-activated receptor alpha (PPARalpha) signaling pathway (AID 651778). To be noted: PathHunter PPARalpha complementation, chemiluminescence, 6 h; max response: active compounds read high. The method, boiled down:
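Enzyme-fragment complementation assay in which ligand-bound PPARalpha translocates and forms an active enzyme that generates chemiluminescence. Cells were plated overnight, exposed to compound for 6 hr at 37 C, and then given detection reagent for 60 min at room temperature.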

A short description of assay [9]: S16 Schwann cell viability assay (CellTiter-Glo assay) (AID 624031).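 Also: cellular ATP luminescence as a viability measure; series mostly up to about 58 µM; nearly all actives have a fitted effect of over 70% in size.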 A digest of the protocol:
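Luminescent ATP read-out (CellTiter-Glo) after 24 h compound exposure of native S16 rat Schwann cells at 37 °C. Signals were normalized between cell-free wells and DMSO-treated cells, set as 0% activity.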
For orientation: In ATP-based viability assays light output follows the ATP content of the culture.

The nature of assay [10]: S16 Schwann cell PMP22 intronic element firefly luciferase assay (AID 624032). Also: series mostly up to about 58 µM; nearly all actives have a fitted effect of over 30% in size. A digest of the protocol:
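Rat S16 Schwann cells stably carrying firefly luciferase driven by a PMP22 intronic element, in 10% FBS, treated 24 h at 37 C. ONE-Glo luminescence normalized to PTC124 control and DMSO (0%); curves classed by r2, magnitude and activity.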

A short description of assay [11]: S16 Schwann cell PMP22 intronic element beta-lactamase assay (AID 624044; calls by dose curve; also: nearly all actives have a fitted effect of over 15% in size). A digest of the protocol: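 Beta-lactamase reporter under a PMP22 intronic regulatory element in stable S16 rat Schwann cells; 24 h compound exposure. 460 nm blue signal normalized between DMSO (0%) and potassium clavulanate, with 535 nm FRET tracking viability; curves classed by r2 and response.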

Assay [12] is described as follows: qHTS assay for small molecule agonists of the antioxidant response element (ARE) signaling pathway (AID 651741; active = well fitted activation curve with a large enough effect in the signal ratio; the % refers to the signal ratio; also: potency is read from the fitted curve at half-maximal effect). The method, boiled down:
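HepG2 ARE-bla reporter cells, 2,000/well; 5 h settle at 37 C/5% CO2; compound pin transfer (23 nL, DMSO); 16 h at 37 C; LiveBLAzer B/G FRET substrate, 2 h RT; fluorescence intensity read.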

Values joined by “and” are separate entries in the source; they are usually repeats but may differ in a detail not shown here. Identical values can stand only once. Values without a mark were called inactive. Records with an inconclusive call do not appear. Where a call stands in place of a potency, no number is given. Active and inactive are the calls of the source. Unless noted, calls follow the shape of the dose curve; as a rule, active = well fitted curve in the direction sought with a large enough effect; inconclusive = small, poorly fitted or top-dose-only effect, or another doubt; inactive = no such curve, though single readings can be large; an effect the other way counts as inactive or inconclusive.

Chain of Luciferin 4-monooxygenase (Photinus pyralis) (P08659 whole entry, looked up): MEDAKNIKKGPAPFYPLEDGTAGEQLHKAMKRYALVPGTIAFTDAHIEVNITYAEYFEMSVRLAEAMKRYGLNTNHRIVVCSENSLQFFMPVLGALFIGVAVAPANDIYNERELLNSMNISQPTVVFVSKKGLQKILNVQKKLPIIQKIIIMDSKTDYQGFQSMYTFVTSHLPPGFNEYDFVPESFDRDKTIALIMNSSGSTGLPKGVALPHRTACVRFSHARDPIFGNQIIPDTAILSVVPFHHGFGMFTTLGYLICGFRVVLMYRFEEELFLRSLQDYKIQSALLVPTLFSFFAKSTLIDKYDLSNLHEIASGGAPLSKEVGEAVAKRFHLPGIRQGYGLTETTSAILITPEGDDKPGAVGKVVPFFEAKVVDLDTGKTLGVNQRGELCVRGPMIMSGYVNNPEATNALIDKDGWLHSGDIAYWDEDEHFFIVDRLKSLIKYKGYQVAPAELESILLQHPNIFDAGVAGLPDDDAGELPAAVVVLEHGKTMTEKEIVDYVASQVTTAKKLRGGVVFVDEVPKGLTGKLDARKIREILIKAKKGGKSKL
Chain of Peroxisome proliferator-activated receptor alpha (Homo sapiens) (Q07869 whole entry, looked up, the tested form may be a part): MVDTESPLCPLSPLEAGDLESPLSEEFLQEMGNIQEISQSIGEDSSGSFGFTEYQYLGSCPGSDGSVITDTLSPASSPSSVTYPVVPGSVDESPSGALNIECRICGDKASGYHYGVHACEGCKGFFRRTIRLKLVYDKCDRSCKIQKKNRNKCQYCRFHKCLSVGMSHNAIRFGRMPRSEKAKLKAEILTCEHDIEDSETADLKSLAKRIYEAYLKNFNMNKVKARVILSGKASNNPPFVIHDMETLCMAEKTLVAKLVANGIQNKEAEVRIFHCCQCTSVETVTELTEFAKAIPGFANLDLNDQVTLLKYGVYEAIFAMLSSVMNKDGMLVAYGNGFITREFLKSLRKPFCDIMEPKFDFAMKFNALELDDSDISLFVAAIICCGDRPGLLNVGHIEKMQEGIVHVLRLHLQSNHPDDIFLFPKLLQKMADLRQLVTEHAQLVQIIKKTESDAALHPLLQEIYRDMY
Chain of Voltage-gated inwardly rectifying potassium channel KCNH2 (Homo sapiens) (Q12809 whole entry, looked up): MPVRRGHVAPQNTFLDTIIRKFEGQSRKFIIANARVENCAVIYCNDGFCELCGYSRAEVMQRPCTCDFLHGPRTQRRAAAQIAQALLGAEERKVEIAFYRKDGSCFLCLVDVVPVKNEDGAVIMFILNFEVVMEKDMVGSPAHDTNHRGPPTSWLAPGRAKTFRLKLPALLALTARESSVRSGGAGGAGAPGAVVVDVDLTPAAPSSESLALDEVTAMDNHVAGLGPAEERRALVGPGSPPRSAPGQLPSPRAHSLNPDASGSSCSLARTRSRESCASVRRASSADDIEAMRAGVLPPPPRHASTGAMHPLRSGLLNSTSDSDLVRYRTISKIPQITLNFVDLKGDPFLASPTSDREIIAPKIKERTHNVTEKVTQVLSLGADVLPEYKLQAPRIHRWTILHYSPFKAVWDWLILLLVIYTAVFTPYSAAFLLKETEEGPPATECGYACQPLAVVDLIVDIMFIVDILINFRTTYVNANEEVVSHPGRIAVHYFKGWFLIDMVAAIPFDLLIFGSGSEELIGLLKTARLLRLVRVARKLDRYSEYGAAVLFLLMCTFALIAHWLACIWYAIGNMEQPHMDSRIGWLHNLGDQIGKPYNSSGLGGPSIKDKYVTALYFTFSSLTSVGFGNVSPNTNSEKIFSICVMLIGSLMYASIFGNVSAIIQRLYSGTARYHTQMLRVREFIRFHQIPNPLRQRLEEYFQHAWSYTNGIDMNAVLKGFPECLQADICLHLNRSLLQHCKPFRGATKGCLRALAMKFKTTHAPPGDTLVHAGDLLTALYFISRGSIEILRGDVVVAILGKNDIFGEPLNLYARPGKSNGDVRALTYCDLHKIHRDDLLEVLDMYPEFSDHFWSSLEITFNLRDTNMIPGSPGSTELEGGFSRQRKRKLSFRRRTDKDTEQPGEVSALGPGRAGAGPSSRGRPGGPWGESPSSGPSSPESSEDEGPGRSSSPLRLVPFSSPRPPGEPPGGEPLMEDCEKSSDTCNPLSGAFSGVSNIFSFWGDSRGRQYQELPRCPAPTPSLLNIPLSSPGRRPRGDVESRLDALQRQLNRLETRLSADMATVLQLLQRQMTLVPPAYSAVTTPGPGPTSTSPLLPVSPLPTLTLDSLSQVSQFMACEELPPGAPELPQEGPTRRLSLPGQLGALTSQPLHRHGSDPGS
Chain of Tumor necrosis factor (Homo sapiens) (P01375 whole entry, looked up): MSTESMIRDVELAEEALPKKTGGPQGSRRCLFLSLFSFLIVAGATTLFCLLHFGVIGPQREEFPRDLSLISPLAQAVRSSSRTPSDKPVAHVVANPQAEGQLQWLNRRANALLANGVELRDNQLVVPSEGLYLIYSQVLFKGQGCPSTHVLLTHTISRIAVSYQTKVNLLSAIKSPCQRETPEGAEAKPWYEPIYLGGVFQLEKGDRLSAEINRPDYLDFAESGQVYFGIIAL

Consider `C=Cc1ccccc1`, for which the call in assay [1], in assay [5] and in assay [6] was inactive. In addition, the Potency entry in assay [2] was “inactive”. Besides, the activation in [3] is -0.864% and -2.45%; in [4], -0.47% and -1.21%; in assay [7] it was 0.041% and 1.82%. The max response in [8] is -2.11% and 2.32%.

Take `COc1ccc(CNCC(O)COc2ccc3[nH]c(=O)ccc3c2)cc1OC` (stereo not given): the Potency entry in assay [2] was “inactive”.

For `CC1(S(=O)(=O)O)CC(=O)c2ccccc2C1=O` (stereo not given), in assay [2], the Potency result was “inactive”.

On to `NNc1nnc(Cc2ccncc2)c2ccccc12`, for which the Potency in assay [2] is 5.1 µM (active).

For the molecule `CCCOc1ccc2nc(NC(=O)OC)sc2c1`, the molecule was called inactive in [1] and in [11]. For the same molecule, the Potency in assay [2] is 1.14 µM (active). The Potency result in assay [9] and in [10] was “inactive” each time.

In the case of `CCCCc1cc2c(=O)c(C(=O)OC)c[nH]c2cc1OCc1ccccc1`, the Potency entry in assay [2] is “inactive”.

As for `COc1cc2[nH]c(C)c(CCN3CCN(c4ccccc4)CC3)c2cc1OC`, the Potency entry in assay [2] was “inactive”.

Turning to `CS(=O)(=O)Nc1cc2occ(NC=O)c(=O)c2cc1Oc1ccccc1`, the Potency entry in [2] was “inactive”.

Regarding `Cc1ccc(/C(=C\CN2CCCC2)c2cccc(/C=C/C(=O)O)n2)cc1`, the Potency entry in assay [2] was “inactive”.

Take `Cc1c(O)cc2c(c1C)O[C@](C)(CCC[C@H](C)CCC[C@H](C)CCCC(C)C)CC2`: the Potency entry in [2] is “inactive”.

Regarding `CCOC(=O)COc1ccc2c(C)c(CCN(CC)CC)c(=O)oc2c1`, the Potency entry in [2] was “inactive”.

Take `CCOc1ccc(N=C(C)Nc2ccc(OCC)cc2)cc1`: in assay [2], the Potency result is “inactive”.

As for `O=C(OCCO)c1ccccc1O`, in [2], the Potency entry was “inactive”.

Consider `CCCCCCCCCCCCCCCC(=O)OC/C=C(C)/C=C/C=C(C)/C=C/C1=C(C)CCCC1(C)C`, for which the Potency entry in assay [2] was “inactive”.

`CC(CN(C)C)CN1c2ccccc2S(=O)(=O)c2ccccc21` (stereo not given): in assay [2], the Potency entry was “inactive”.

Consider `NCCCNCCCCNC(=O)C(O)NC(=O)CCCCCCN=C(N)N` (stereo not given), for which the Potency entry in assay [2] was “inactive”.

As to `C[C@H]1C[C@@H]2[C@H]([C@@H](O)C[C@@]3(C)[C@H]2CC[C@]3(O)C(=O)COC(=O)CCC(=O)O)[C@@]2(C)C=CC(=O)C=C12`, in assay [2], the Potency result is “inactive”.

Take `CCN(CC)c1ccc(N=Nc2ccc(S(=O)(=O)N(C)C)cc2)c(S(=O)(=O)NCC[n+]2ccccc2)c1`: in [2], the Potency result was “inactive”.

For the molecule `CC(=O)OC[C@H]1O[C@@H](O[C@H]2[C@H](O)[C@@H](OC(=O)c3ccccc3C(=O)O)[C@H](O)O[C@@H]2COC(C)=O)[C@H](O)[C@@H](OC(=O)c2ccccc2C(=O)O)[C@@H]1O`, the Potency result in assay [2] was “inactive”.

In the case of `CN=C(NC)NCc1ccccc1`, the Potency result in assay [2] was “inactive”.

Turning to `O=S(=O)(c1ccccc1)N(CC(F)(F)F)c1ccc(C(O)(C(F)(F)F)C(F)(F)F)cc1`, in assay [12], the Potency is 27.3 µM (active). Besides, the values for the activation in [3] and in assay [7] were 23.4% and 5.58%, respectively. Besides, the max response in [8] was -0.426%.
